Reference: PubChem BioAssay (Tox21)
Records with an inconclusive call do not appear. Values without a mark were called inactive. The source made the active and inactive calls. Calls come from the whole dose curve.

target: Acetylcholinesterase (Homo sapiens) (UniProt P22303); assay: Acetylcholinesterase (AChE) small molecule antagonists: fluorescence cell-based qHTS assay (AID 1347398); conditions: SH-SY5Y cells; Potency: AChE activity; outcome: AChE activity; series mostly up to 115 µM; activity change, negative = inhibition: at the top concentration; note: nearly all actives have a fitted effect of over 50% in size
Sequence (P22303 whole entry, looked up): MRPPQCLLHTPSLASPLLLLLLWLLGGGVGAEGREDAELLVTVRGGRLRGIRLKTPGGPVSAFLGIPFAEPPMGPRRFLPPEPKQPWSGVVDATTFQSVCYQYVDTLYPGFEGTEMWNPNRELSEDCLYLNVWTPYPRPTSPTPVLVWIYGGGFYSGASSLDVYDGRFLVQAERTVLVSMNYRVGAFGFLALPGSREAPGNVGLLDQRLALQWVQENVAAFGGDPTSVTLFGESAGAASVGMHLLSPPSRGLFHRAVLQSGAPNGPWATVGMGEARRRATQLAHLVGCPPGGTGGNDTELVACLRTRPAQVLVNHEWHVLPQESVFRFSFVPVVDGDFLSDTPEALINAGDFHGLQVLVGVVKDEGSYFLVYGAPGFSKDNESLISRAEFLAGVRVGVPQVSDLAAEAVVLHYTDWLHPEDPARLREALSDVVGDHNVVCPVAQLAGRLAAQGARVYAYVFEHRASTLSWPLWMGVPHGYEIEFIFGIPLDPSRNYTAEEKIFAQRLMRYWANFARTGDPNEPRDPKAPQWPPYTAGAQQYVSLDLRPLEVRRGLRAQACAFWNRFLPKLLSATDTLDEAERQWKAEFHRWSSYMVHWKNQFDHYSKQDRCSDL
Summary of the method: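 Using neuroblastoma SH-SY5Y cells as the enzyme source, test chemicals are preincubated 30 min at 37 C; AChE-driven acetylthiocholine cleavage is then quantified by thiocholine-dependent Thiolite Green fluorescence after 40 min at room temperature.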
% is set by controls: 0 for no effect and ±100 for the full control effect.

In order of rising “activity change, negative = inhibition” value:
1. CCOc1cccc(-n2cc(C(=O)N3CCN(c4cc(C(=O)O)c5ccccc5c4)CC3)nc2-c2ccc(C)cc2)c1  -23.4%
2. Cc1cccc(NC(=S)N(C)C)c1  -14.8%
3. CCO[Si](C)(CCCOCC1CO1)OCC (stereo not given)  -5.78%
4. Cn1c(N)nc2nc[nH]c2c1=O  -5.67%
5. CCCCC(CC)COC(=O)COc1cc(Cl)c(Cl)cc1Cl (stereo not given)  -2.9%
6. Cc1cccc2cccnc12  -0.98%
7. Nc1ccc(Oc2ccc(Cl)cc2)cc1  -0.208%
8. CC(C)N(C)C  0.004%
9. CCc1cccc(CC)c1  0.24%
10. CCCCCCCCCCCCCC(=O)OCC  0.694%
11. COc1cccc(OC)c1O  0.856%
12. O=C1CCCCCCCCCCCCCCO1  1.27%
13. CC(C)c1cccc(C(C)C)c1N  3.46%
14. O=C(O)c1ccccc1-n1cc(C(=O)O)c(=O)c2cc(Nc3c(F)cc(F)cc3Cl)c(Cl)cc21  3.53%
15. O=Cc1ccc(C(=O)O)cc1  4.45%
16. COc1cc(Cl)ccc1Cl  4.46%
17. CC/C=C(\C)C=O  4.82%

In order of rising “activity change, negative = inhibition” value:
1. CN1CCN(C2Cc3ccccc3Sc3ccc(Cl)cc32)CC1 (stereo not given)  -21.1% [at 53.7 µM]
2. COc1cccc(CCc2ccccc2OCC(CN(C)C)OC(=O)CCC(=O)O)c1 (stereo not given)  -10.8% [at 53.7 µM]
3. CC(=O)O[C@]1(C(C)=O)CC[C@H]2[C@@H]3C=C(Cl)C4=CC(=O)CC[C@]4(C)[C@H]3CC[C@@]21C  -10.2% [at 53.7 µM]
4. C/C(=N\O)[C@@H](C)NCC(C)(C)CN[C@H](C)/C(C)=N/O  -6.52% [at 53.7 µM]
5. O=C(O)[C@@H](O)[C@H](O)[C@H](O)[C@@H](O)C(=O)O  -3.64% [at 53.7 µM]
6. CN1CCN(C(c2ccccc2)c2ccccc2)CC1  -1.67% [at 53.7 µM]
7. CN1CC(=O)NC1=N  0.064% [at 53.7 µM]
8. Cc1cc2cc3c(C)cc(=O)oc3c(C)c2o1  1.89% [at 53.7 µM]
9. CC(=O)NCCCS(=O)(=O)O  2.74% [at 53.7 µM]
10. O=C(O)P(=O)(O)O  4.12% [at 53.7 µM]
11. Cc1ccccc1C(=O)N1CC/C(=N\OS(=O)(=O)O)c2ccc(Cl)cc21  5.51% [at 53.7 µM]
12. Nc1ccc(S(=O)(=O)Nc2ccc(Cl)nn2)cc1  6.47% [at 53.7 µM]
13. NC(CSCC(=O)O)C(=O)O (stereo not given)  10.8% [at 53.7 µM]
14. O=C(O)c1ccc(OCCN2CCCCC2)cc1  13.6% [at 53.7 µM]
15. CCN(CC)S(=O)(=O)c1ccc(C(=O)O)cc1  17.2% [at 53.7 µM]
16. Cc1ncc(COP(=O)(O)O)c(C=O)c1O  17.2% [at 53.7 µM]

In the case of `CCCCCCCCCCC=CC1CC(=O)OC1=O` (stereo not given), the Potency is reported as “inactive”.
With `CN(C)C` the Potency was “inactive”.
With `CCCCCCCCCCN` the Potency was “inactive”.
In the case of `Cc1occc(=O)c1O`, the Potency is reported as “inactive”.
With `CCN(CC)c1ccc2c(C)cc(=O)oc2c1` the Potency was “inactive”.
For `Cc1cn([C@H]2C[C@H](N=[N+]=[N-])[C@@H](CO)O2)c(=O)[nH]c1=O`, the Potency was “inactive”.

`C=C(C)C(=O)OCCCCCCCCCCCCCCCCCC` was tested, and the activity change, negative = inhibition was 2.72% [at 23.8 µM].
